# Pf growth 96h = Primary qHTS for delayed death inhibitors of the malarial parasite plastid, 96 hour incubation. 320,000 compounds, 6.9% hits. Potency, µM (top dose mostly 28.7 µM), for inactives: at the highest dose activity change, negative = inhibition, hits mostly inhibitors. AID 504834, 2011. P. falciparum luciferase reporter growth, 96 h; note: potency is the fitted concentration of half-maximal effect; % is set by controls: 0 for no effect and ±100 for the full control effect
#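 96 h incubation, 37 C, 5% CO2, of luciferase-reporter P. falciparum-infected RBCs (2% hematocrit, 0.05% parasitemia final) with test compounds; endpoint luminescence.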
# Pf growth 48h = Primary qHTS for delayed death inhibitors of the malarial parasite plastid, 48 hour incubation; P. falciparum luciferase growth in erythrocytes, 48 h; Potency, µM (top dose mostly 28.7 µM), for inactives: top-dose activity change, negative = inhibition, usual class: inhibitors; 310,000 compounds, 5.9% hits; note: potency is the fitted concentration of half-maximal effect; % is set by controls: 0 for no effect and ±100 for the full control effect
#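 Parasite viability was followed by luminescence of a genomically integrated firefly luciferase. Cultures held 0.1% parasitemia at 2% hematocrit (final), incubated under 5% CO2 at 37 C.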
# Shiga inhibitor = A qHTS for Small Molecule Inhibitors of Shiga Toxin; Vero cells, Shiga toxin protein synthesis inhibition reporter; inhibition, % at 38.7 µM; 290,000 compounds, 9.2% hits; AID 2315, 2010; in the data active = inhibition mostly above about 28%, no sharp cut-off; inactive = mostly below about 43%; note: 0% is about no effect
# Cycloheximide cs = Cycloheximide Counterscreen for Small Molecule Inhibitors of Shiga Toxin | cell reporter, cycloheximide protein synthesis inhibition counterscreen | max response, % | 300,000 compounds, 12% hits | AID 2314, 2010; in the data active = max response mostly above about 13%, no sharp cut-off; inactive = mostly below about 14%; note: read at 38.3 µM for the half of the compounds with a filed dose; 0% is about no effect
# Active calls of the source: *; ? = inconclusive; nt = no result given; [ ] = dose if it differs, or a comment. Most compounds without a hit are left out; they make up all but 21% or so of the library. Unless noted, calls come from the whole dose curve; as a rule, active = well fitted inhibition curve with a large enough effect; inconclusive = small, poorly fitted or top-dose-only effect, or another doubt; inactive = no such curve, though single readings can be large or run the other way.
SMILES,Pf growth 96h,Pf growth 48h,Shiga inhibitor,Cycloheximide cs
COC(=O)c1ccccc1NC(=O)C(C)Oc1ccccc1 (stereo not drawn),1%,7.4µM*,-3,-3
CCOC(=O)c1sc(-c2cccs2)nc1C,67%,105%,130*,43*
Cc1sc(NC(=O)c2ccccc2)c(C(c2ccc(Cl)cc2)N2CCN(CCO)CC2)c1C (stereo not drawn),8.3µM*,8.3µM*,18,3
CC(C)CNC(=O)[C@H]1N2C(=O)c3ccccc3C2SC1(C)C (stereo partly drawn),-1%,nt,-8,-4
O=C(c1cc(-c2ccccn2)nc2c(Cl)cccc12)N1CCN(S(=O)(=O)c2ccccc2)CC1,-16%,10µM*,-7,6
COc1ccc(OC)c(S(=O)(=O)N2CCCC(C(=O)NCc3cccnc3)C2)c1 (stereo not drawn),25%,-1%,4,-6
O=C(CCS(=O)(=O)c1cccc2nonc12)Nc1ccc(Br)cc1,14%,17%,18,1
O=C(NC1=C(NC2CCS(=O)(=O)C2)C(=O)c2ccccc2C1=O)c1ccccc1 (stereo not drawn),?,1.7µM*,39,21
C=CCn1c(SCC(=O)Nc2ccc(F)cc2)nc2ccccc2c1=O,5.2µM*,?,-9,5
CNC(=O)c1ccsc1NC(=O)c1sc2ccccc2c1Cl,113%,105%,27,22*
O=C(O)c1ccc(N/N=C/c2cn(Cc3ccc(F)cc3)c3ccccc23)cc1,79%,24%,70*,29*
Nc1ccc(-c2nc3cc([N+](=O)[O-])ccc3o2)cc1,79%,214%,74*,106*
Cc1ccc2[nH]c(CNC(=O)C3CCCCC3)cc2c1,22%,-8%,14,12
Cc1cc(OCC(=O)NCCc2c[nH]c3ccccc23)c2c(C)cc(=O)oc2c1,?,?,-7,0
COC(=O)c1ccccc1NC(=S)NC(NC(=O)COc1ccccc1)C(Cl)(Cl)Cl (stereo not drawn),26%,?,-8,-3
c1cnc2c(SCc3ccc(-c4nnco4)cc3)cccc2c1,32%,68%,68*,39*
CC1SCC(=NOCc2ccccc2)CS1 (stereo not drawn),40%,71%,114*,38*
O=C(NCC1CCCO1)c1csc2c1CCCC2 (stereo not drawn),?,23%,31,40*
CCCOc1ccc(C(=O)CCN2CCN(C(=O)OCC)CC2)cc1,?,11%,-8,-2
CCC(=O)N1CCc2cc(Br)cc(S(=O)(=O)NCCN3CCCC3)c21,28%,nt,-9,-1
COc1ccccc1C(=O)Nc1nnc(S(=O)(=O)N2CCOCC2)s1,26%,29%,16,14*
CCCc1cc(=O)oc2c(C)c(OCC(=O)Nc3cccnc3)ccc12,2.3µM*,3.3µM*,3,-1
CCOc1ccc(NC(=S)NC(C)c2cccs2)cc1 (stereo not drawn),-5%,-13%,15,12
CCC(C)(C)n1nnnc1C(c1ccncc1)N1CCN(c2cccc(OC)c2)CC1 (stereo not drawn),2.6µM*,0%,-2,-1
COc1ccc(CN(C)C(=O)c2cc(S(=O)(=O)N3CCOCC3)ccc2N2CCCC2)cc1,?,9.3µM*,nt,nt
SMILES,Pf growth 96h,Pf growth 48h,Shiga inhibitor,Cycloheximide cs
CCCCN1CCCCC1C(=O)Nc1c(C)cccc1C (stereo not drawn),1%,-2%,nt,nt
COC(=O)C1=C(C(=O)OC)[C@@H]2N(C)c3ccccc3[C@@]23C[C@@H](C(=O)OC)N(C(=O)c2ccc(Br)cc2)C3=N1,69%,21%,-5,-7
CCCc1nnc2n1N=C(c1ccc(C)cc1)CS2,?,6%,-3,4
CC(C)Sc1nc(SCC(=O)O)c2c3c(sc2n1)COC(C)(C)C3,?,?,54*,43*
Cc1cc(C)cc(NC(=S)N2C3CCCC2CC(NC(=O)C2CC2)C3)c1 (stereo not drawn),16%,-15%,-5,-4
COc1ccc(CNc2nc(NCc3ccc(OC)cc3)c3ncn(C4CCCCC4)c3n2)cc1,nt,nt,37*,49*
Cc1ccc(C)c(NC(=O)C(c2ccccc2)N2CCOCC2)c1 (stereo not drawn),17%,27%,33,7
COc1ccccc1/C=N/Nc1nccnc1Cl,-10%,nt,66*,35*
CS(=O)(=O)c1ccc(S(=O)(=O)N2CCC(CO)(CCCc3ccccc3)CC2)cc1,?,-26%,-2,-1
CC(C)(C)OC(=O)NC(CO)c1cn([C@@H](Cc2cc3ccccc3[nH]2)C(=O)N2CCN(C(=O)OC(C)(C)C)CC2)nn1 (stereo partly drawn),?,?,-1,-2
COc1ccc(-n2nnnc2CNC(=O)c2ccc3c(c2)OCO3)cc1,5%,21%,nt,nt
CC(=O)Nc1ccc(N2C(=O)c3cccc(NC(C)=O)c3C2=O)cc1,5%,6%,-3,-5
Cc1cc(OC(=O)c2cc(Cl)ccc2Cl)c([N+](=O)[O-])c(=O)[nH]1,65%,43%,-8,-4
CC1CCCCN1c1nc(-c2ccncc2)nc2ccccc12 (stereo not drawn),4%,8.3µM*,-3,-6
CCOC(=O)c1cc2c(nc1NC(=S)Nc1ccccc1)CC(C)(C)OC2,10µM*,-13%,-9,-3
Cc1ccc(Sc2ncccc2C(=O)N(C)Cc2cccs2)c(C)c1,?,?,-7,6
Brc1ccc(/C=N/Nc2ccccc2)cc1,-69%,81%,60*,43*
Cc1ccc(-c2nnn(CC(=O)N(c3ccccc3)C(C(=O)NCC3CCCO3)c3ccc(F)cc3)n2)o1 (stereo not drawn),-22%,12%,-5,2
CCCC(=O)Nc1nc(C)c(-c2csc(Nc3ccccc3C)n2)s1,?,12µM*,-14,8
O=P(O)(OCc1ccccc1)OCc1ccccc1,48%,24%,nt,nt
COc1ccc(NC(=O)c2cc(-c3ccccc3OC)on2)cc1,2%,?,88*,19*
Cc1cc(NC(=O)Nc2ccc(Cl)cc2)no1,?,74%,nt,27*
Cc1ccc(/C=N/n2c(C)cc(C)c(C#N)c2=O)cc1,15µM*,15µM*,8,-4
CCCCNC(=O)CCC(=O)Nc1ccc2nc(N3CCOCC3)cc(C)c2c1,-2%,50%,-6,13
Cc1c(NS(=O)(=O)c2ccc3c(c2)NC(=O)CC(=O)N3)cccc1[N+](=O)[O-],15µM*,12%,-5,-10
SMILES,Pf growth 96h,Pf growth 48h,Shiga inhibitor,Cycloheximide cs
Cc1c(C(=O)Nc2ccc(S(=O)(=O)N3CCOCC3)cc2)cccc1[N+](=O)[O-],?,28%,nt,-1
COc1ccccc1N1CCN(S(=O)(=O)c2cc(C(F)(F)F)cc(C(F)(F)F)c2)CC1,6.6µM*,6.6µM*,-8,-2
O=C1C(c2[nH]c3ccc(S(=O)(=O)O)cc3c2O)=Nc2ccc(S(=O)(=O)O)cc21,nt,nt,-3,11
CC(=O)OCC(=O)[C@@]1(O)CC[C@H]2[C@@H]3CCC4=CC(=O)CC[C@]4(C)[C@H]3[C@@H](O)C[C@@]21C,-8%,?,24,-2
Cc1cc(C)nc(-n2nc(C)c(Br)c2Nc2ccc(Br)cc2)n1,nt,3.7µM*,-18,-1
CC1CCN(S(=O)(=O)c2ccc3ncn(CC(=O)N(C)Cc4ccccc4)c(=O)c3c2)CC1,15µM*,?,32,1
N#CCCC(CCC#N)C1=NCCc2ccccc21,28%,11%,12,-1
